Experimental data as given in PubChem BioAssay.
Records with an inconclusive call do not appear. Active and inactive are the calls of the source.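 The calls were made as follows, unless noted: active = normalized viability below 100% at a tested concentration; inactive = the rest.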

Assays:
[1] = growth inhibition of DIPG glioma cells, dose response, cell-based, SU-DIPG-XVII, MIPE5.0, CellTiter-Glo, qHTS (AID 1347060; cut-off not given, nearly all actives have AC50 up to about 26 µM;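 as to AC50: cells exposed to compound for 48 hours before viability readout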); details: SU-DIPG-XVII viability, CellTiter-Glo ATP luminescence
[2] = growth inhibition of DIPG glioma cells, dose response, cell-based, SU-DIPG-XIII, MIPE4.0, CellTiter-Glo, qHTS (AID 1347061; cut-off not given, nearly all actives have AC50 up to about 37 µM;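 also: cells exposed to compound for 48 hours before readout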); details: SU-DIPG-XIII viability, CellTiter-Glo ATP luminescence
[3] = growth inhibition of DIPG glioma cells, dose response, cell-based, JHH-DIPG-1, MIPE4.0, CellTiter-Glo, qHTS (AID 1347062; cut-off not given, nearly all actives have AC50 up to about 27 µM;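 as to AC50: cells exposed to compound for two days before readout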); details: JHH-DIPG-1 viability, CellTiter-Glo ATP luminescence
[4] = growth inhibition of DIPG glioma cells, dose response, cell-based, SU-DIPG-XIII, MIPE5.0, CellTiter-Glo, qHTS (AID 1347064; cut-off not given, nearly all actives have AC50 up to about 23 µM;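 as to AC50: cells exposed to compound for 48 hours before the viability read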); details: SU-DIPG-XIII viability, CellTiter-Glo ATP luminescence
[5] = viability loss in pontine glioma line – cell-based, SU-DIPG-XXV, MIPE5.0, CellTiter-Glo, qHTS, dose response (AID 1347065; cut-off not given, nearly all actives have AC50 up to about 26 µM;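 also: cells exposed to compound for 48 hours before ATP readout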); details: CellTiter-Glo ATP luminescence
[6] = SU-DIPG-VI glioma cell viability, MIPE4.0 library, CellTiter-Glo luminescence, qHTS (AID 1347066; cut-off not given, nearly all actives have AC50 up to about 30 µM;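 also: cells exposed to compound for 48 hours before readout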); details: CellTiter-Glo ATP luminescence
[7] = JHH-DIPG-1 glioma cell viability, MIPE5.0 library, CellTiter-Glo luminescence, qHTS (AID 1347067; cut-off not given, nearly all actives have AC50 up to about 26 µM;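 also: cells exposed to compound for 48 hours before readout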); details: JHH-DIPG-1 glioma viability, CellTiter-Glo ATP luminescence
[8] = sensitizers of A549 cells to miR-34 induction, primary screen, imaging, A549 dox-inducible miR-34, nuclei and caspase counts (AID 1347080;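 active = compounds whose cell count with miR-34 switched on is under 0.7 times the count with it off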); details: A549 miR-34 inducible, Hoechst nuclei count, 48 h
[9] = modifiers of HSF1 nuclear foci, imaging, Selleck Cancer Library (AID 1347162; in the data active = plate-normalised HSF1 focus index below about 0.46); details: human cells, at 10 µM; SSMD: measured here: HSF1 foci SSMD mean; cell count: measured here: cell number; plate-normalised HSF1 focus index: stronger effect = lower value
[10] = survival rescue of mitochondrial mutant cells in low glucose, primary screen, MELAS cybrids, Rieske KO mouse fibroblasts, CellTiter-Glo (AID 1508586;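 active = mean z-score across replicates of 1.96 or higher in either the MELAS or the Rieske mutant cell line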;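 also: z relative to plate mean and SD of compound and empty wells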)
[11] = ovarian cancer cell viability with rucaparib, profiling panel, oncology-focused library, rucaparib conditional (AID 1508598); details: patient-derived ovarian cancer cells, CellTiter-Glo viability, 144 h, stronger effect = lower value
[12] = SU-DIPG-XXV glioma cell viability, MIPE5.0 library, qHTS (AID 1347068; cut-off not given, nearly all actives have IC50 up to about 30 µM)

For `Cc1ccc(NC(=O)c2cccc(C(C)(C)C#N)c2)cc1Nc1ccc2ncn(C)c(=O)c2c1`, which AC50 [1] is on record?
Its AC50 is 2.09 µM (active).

And the AC50 [2]?
The AC50 was 4.18 µM (active).

And the AC50 [3]?
Its AC50 is 5.9 µM (active).

What about the AC50 [4] of the same compound?
The AC50 was 1.48 µM (active).

And the AC50 [5]?
Its AC50 is 7.42 µM (active).

And the outcome [6]?
Its outcome is “inactive”.

And the AC50 [7]?
Its AC50 is 0.934 µM (active).

What about the fold change ([8]; stronger effect = lower value, cell number ratio, induced over uninduced) of the same compound?
The fold change was 0.944 (inactive).

And the fold change ([8]; measured here: relative caspase fold change +Dox/-Dox)?
The fold change was 1.09.

What about the cell count ([8]; measured here: total cells with miR-34 induction, stronger effect = lower value) of the same compound?
The cell count was 5830.

And the cell count ([8]; measured here: total cells without miR-34 induction)?
Its cell count is 6180.

And the SSMD [9]?
The SSMD was 3.15.

And the cell count [9]?
The cell count was 7560.

What about the plate-normalised HSF1 focus index [9] of the same compound?
Its plate-normalised HSF1 focus index is 1.12 (inactive).

And the z-score ([10]; MELAS cybrid survival, CellTiter-Glo 48 h, stronger effect = higher value)?
The z-score was 0.493 (inactive).

What about the z-score ([10]; Rieske KO mouse fibroblast survival, CellTiter-Glo 72 h) of the same compound?
The z-score was -1.35.

What about the viability ([11]; at 0.000305 µM, OCI-C5x cells, with rucaparib 10 µM, 100% = cells with rucaparib alone) of the same compound?
The viability was 126% (inactive).

What about the viability ([11]; at 0.000305 µM, OCI-C5x cells, without rucaparib) of the same compound?
The viability was 104% (inactive).

And the viability ([11]; at 0.000305 µM, OCI-P5x cells, with rucaparib 20 µM, 100% = cells with rucaparib alone)?
The viability was 95.5% (active).

And the viability ([11]; at 0.000305 µM, OCI-P5x cells, without rucaparib)?
The viability was 90.4% (active).

What about the viability ([11]; at 0.00122 µM, OCI-C5x cells, with rucaparib 10 µM, 100% = cells with rucaparib alone) of the same compound?
Its viability is 129% (inactive).

And the viability ([11]; at 0.00122 µM, OCI-C5x cells, without rucaparib)?
Its viability is 115% (inactive).

And the viability ([11]; at 0.00122 µM, OCI-P5x cells, with rucaparib 20 µM, 100% = cells with rucaparib alone)?
Its viability is 107% (inactive).

And the viability ([11]; at 0.00122 µM, OCI-P5x cells, without rucaparib)?
Its viability is 95.5% (active).

What about the viability ([11]; at 0.00488 µM, OCI-C5x cells, with rucaparib 10 µM, 100% = cells with rucaparib alone) of the same compound?
The viability was 128% (inactive).

And the viability ([11]; at 0.00488 µM, OCI-C5x cells, without rucaparib)?
Its viability is 109% (inactive).

And the viability ([11]; at 0.00488 µM, OCI-P5x cells, with rucaparib 20 µM, 100% = cells with rucaparib alone)?
The viability was 107% (inactive).

And the viability ([11]; at 0.00488 µM, OCI-P5x cells, without rucaparib)?
Its viability is 99.1% (active).

And the viability ([11]; at 0.0195 µM, OCI-C5x cells, with rucaparib 10 µM, 100% = cells with rucaparib alone)?
The viability was 116% (inactive).

And the viability ([11]; at 0.0195 µM, OCI-C5x cells, without rucaparib)?
Its viability is 124% (inactive).

And the viability ([11]; at 0.0195 µM, OCI-P5x cells, with rucaparib 20 µM, 100% = cells with rucaparib alone)?
Its viability is 109% (inactive).

And the viability ([11]; at 0.0195 µM, OCI-P5x cells, without rucaparib)?
Its viability is 95% (active).

What about the viability ([11]; at 0.0781 µM, OCI-C5x cells, with rucaparib 10 µM, 100% = cells with rucaparib alone) of the same compound?
Its viability is 115% (inactive).

What about the viability ([11]; at 0.0781 µM, OCI-C5x cells, without rucaparib) of the same compound?
The viability was 121% (inactive).

What about the viability ([11]; at 0.0781 µM, OCI-P5x cells, with rucaparib 20 µM, 100% = cells with rucaparib alone) of the same compound?
Its viability is 84.1% (active).

What about the viability ([11]; at 0.0781 µM, OCI-P5x cells, without rucaparib) of the same compound?
The viability was 82.8% (active).

What about the viability ([11]; at 0.313 µM, OCI-C5x cells, with rucaparib 10 µM, 100% = cells with rucaparib alone) of the same compound?
The viability was 112% (inactive).

And the viability ([11]; at 0.313 µM, OCI-C5x cells, without rucaparib)?
Its viability is 125% (inactive).

And the viability ([11]; at 0.313 µM, OCI-P5x cells, with rucaparib 20 µM, 100% = cells with rucaparib alone)?
Its viability is 68.7% (active).

And the viability ([11]; at 0.313 µM, OCI-P5x cells, without rucaparib)?
The viability was 85.5% (active).

What about the viability ([11]; at 1.25 µM, OCI-C5x cells, with rucaparib 10 µM, 100% = cells with rucaparib alone) of the same compound?
The viability was 108% (inactive).

And the viability ([11]; at 1.25 µM, OCI-C5x cells, without rucaparib)?
Its viability is 127% (inactive).

What about the viability ([11]; at 1.25 µM, OCI-P5x cells, with rucaparib 20 µM, 100% = cells with rucaparib alone) of the same compound?
The viability was 73.2% (active).

What about the viability ([11]; at 1.25 µM, OCI-P5x cells, without rucaparib) of the same compound?
Its viability is 81.8% (active).

And the viability ([11]; at 5 µM, OCI-C5x cells, with rucaparib 10 µM, 100% = cells with rucaparib alone)?
Its viability is 127% (inactive).

What about the viability ([11]; at 5 µM, OCI-C5x cells, without rucaparib) of the same compound?
Its viability is 140% (inactive).

And the viability ([11]; at 5 µM, OCI-P5x cells, with rucaparib 20 µM, 100% = cells with rucaparib alone)?
The viability was 67.4% (active).

And the viability ([11]; at 5 µM, OCI-P5x cells, without rucaparib)?
The viability was 22.1% (active).

With `CN(C)CC(C)(C)CNc1nn2c(-c3ccccc3)nnc2cc1C1CCC1` as the compound, how does the outcome [1] read?
Its outcome is “inactive”.

And the outcome [2]?
Its outcome is “inactive”.

And the AC50 [3]?
The AC50 was 16.6 µM (active).

What about the outcome [4] of the same compound?
Its outcome is “inactive”.

And the outcome [5]?
The outcome was “inactive”.

And the outcome [6]?
Its outcome is “inactive”.

And the outcome [7]?
Its outcome is “inactive”.

And the outcome [12]?
The outcome was “inactive”.

Which results are given for `CCCCC(F)(F)[C@@]1(O)CC[C@H]2[C@@H](CC(=O)[C@@H]2CCCCCCC(=O)O)O1`?
outcome [1]: inactive; outcome [2]: inactive; outcome [3]: inactive; outcome [4]: inactive; outcome [5]: inactive; outcome [6]: inactive; outcome [7]: inactive; outcome [12]: inactive
